Test [1] has as its target Transient receptor potential cation channel subfamily V member 1 (Homo sapiens) (UniProt Q8NER1). Kind of test: HTS Assay for Compounds that Act as Enhancers of the Vanilloid Receptor 1 (AID 488979). Note: 0% is about no effect. Put shortly: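 Calcium influx kinetics via Fluo-8 (480/520 nm) in TRPV1-expressing cells, 2000/well cultured overnight at 35.5C. Compound-alone read 3 min (agonist phase), followed by EC20 capsaicin challenge for 2 min (enhancer phase).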

Test [2] concerns the target Thyrotropin receptor (Homo sapiens) (UniProt P16473). The test is described as follows: qHTS Assay for Antagonists of the Thyroid Stimulating Hormone Receptor (AID 488980). Note: series mostly up to about 58 µM; 0% is about no effect. Put shortly: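 TSHR-transfected HEK293 cells (2000/well) in HEPES-buffered HBSS with 70 uM RO 20-1724 were stimulated with 4 nM TSH (EC80, final) in the presence of compound. cAMP was measured by HTRF competition after lysis and 30 min at RT.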
For orientation: qHTS replaces the single test concentration by a dilution series.

The target of test [3] is D(1A) dopamine receptor (Homo sapiens) (UniProt P21728). The test is described as follows: HTS Assay for Allosteric Agonists of the Human D1 Dopamine Receptor: Primary Screen for Agonists (AID 488981). Note: 0% is about no effect. Put shortly: (§1)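 Calcium flux in an inducible, force-coupled HEK293 Trex D1 line (overnight at 30 C): agonist mode is the 180 s kinetic read after compound; potentiator mode is the following 180 s read after dopamine at EC20.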

Test [4] has the same target. Kind of test: HTS Assay for Allosteric Agonists of the Human D1 Dopamine Receptor: Primary Screen for Potentiators (AID 488982). Note: 0% is about no effect. In short, it runs like this:
as §1

Test [5] has the same target. Kind of test: HTS Assay for Allosteric Agonists of the Human D1 Dopamine Receptor: Primary Screen for Antagonists (AID 488983).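 Note: calcium flux response to an EC80 dopamine challenge measured with no-wash dye; % is set by controls: 0 for no effect and ±100 for the full control effect; nearly all actives have a fitted effect of over 65% in size.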 In short, it runs like this:
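Calcium-flux read-out in inducible HEK293 T-REx cells expressing D1, dye-loaded 30–90 min at room temperature. Kinetic reads: 180 s after compound (agonist phase), then 180 s after an EC80 dopamine challenge.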

Test [6] can be described thus: Validation screen for small molecules that induce genotoxicity in human embryonic kidney (HEK293T) cells expressing luciferase-tagged ELG1 (AID 493106). Note: 0% is about no effect. In short, it runs like this: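 ELG1-luciferase reporter readout (ONE-Glo, 30 min, room temperature) after 16 hr compound treatment at 37 °C of HEK293T cells at 2,000 per well. Rising luminescence flags genotoxic stress.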

In test [7] the target is ATPase family AAA domain-containing protein 5 (Homo sapiens) (UniProt Q96QE3). Kind of test: Validation screen for small molecules that inhibit ELG1-dependent DNA repair in human embryonic kidney (HEK293T) cells expressing luciferase-tagged ELG1 (AID 493107).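 Note: series mostly up to about 46 µM; % is set by controls: 0 for no effect and ±100 for the full control effect; inhibitors lower the ELG1-luciferase luminescence signal; nearly all actives have a fitted effect of over 70% in size.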 Put shortly: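 Luciferase read-out, ONE-Glo, 30 min at room temperature, follows 16 h co-exposure at 37 C of compound and the DNA-damaging agent 5-fluorouridine. Cells: HEK293T with ELG1-luciferase fusion, 2,000 per well, DMSO as vehicle.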

Test [8] can be described thus: Nrf2 qHTS screen for inhibitors: Validation (AID 493153; active = well fitted inhibition curve with a large enough effect in the main read-out, with a control signal flat, not every such curve was filed as active). The note with it: Potency: luciferase luminescence; viability change: measured here: cytotoxicity max response. Put shortly: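 Concentration-response on A549 ARE_Fluc reporter cells exposed 18-24 h at 37 C, 5% CO2. Cytotoxicity read first by CellTiter-Fluor fluorescence (Ex 405/Em 525), then Nrf2 inhibition by BugLite luminescence after 15 min.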

The nature of test [9]: qHTS for Inhibitors of Cell Surface uPA Generation: Validation Assay (AID 493164).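 Note: RAW 264.7 macrophage cells exposed to compound for 18 h; 0% is about no effect.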 In short, it runs like this:
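ATP-Lite luminescence read-out: ATP remains high when uPA activity-dependent LF translocation into the cytoplasm is blocked. RAW 264.7 cells, 18 h compound exposure at 37 C; 7-point titration, 2.45 nM to 38.3 uM final.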

In test [10] the target is Galactokinase (Homo sapiens) (UniProt P51570). Kind of test: qHTS Validation Assay for Inhibitors of Human Galactokinase (GALK) (AID 493189). Note: 0% is about no effect. Put shortly:
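GALK (5 nM) with 35 uM ATP and 100 uM galactose in HEPES pH 8.0 with MgCl2, NaCl, DTT and BSA. Reaction ran 1 h at room temperature. Residual ATP read by Kinase-Glo Plus luminescence.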

A short description of test [11]: Validation screen for small molecules that induce DNA re-replication in SW480 colon adenocarcinoma cells (AID 504364). Note: 0% is about no effect. Put shortly: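 Image-based DNA content read-out: Hoechst stain 40 min, total nuclear fluorescence intensity (ex 405 nm, em 500-530 nm) after 48 h compound exposure of 250 SW480 cells/well at 37 C, 5% CO2, versus DMSO vehicle.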
For test [12], the target named is Peptidyl-prolyl cis-trans isomerase NIMA-interacting 1 (Homo sapiens) (UniProt Q13526). The test is described as follows: qHTS Validation Assay to Find Inhibitors of Pin1 (AID 504536; active = well fitted inhibition curve with a large enough effect in the polarisation, with a control signal flat, not every such curve was filed as active; the % refers to the polarisation;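 note: 0% = full Pin1 enzyme wells and -100% = no-enzyme wells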). In short, it runs like this:
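Fluorescence polarization competition: compounds (titration) displace HiFluor-488-labeled Pin1-1b peptide from Pin1 (0.3 uM final) in pH 7.5 HEPES buffer with DTT, 10 min at room temperature; %Activity normalized to no-enzyme wells, curves fitted.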

Test [13] deals with phosphoglycerate mutase (Leishmania major) (UniProt Q4Q090). Kind of test: qHTS Validation Assay to Find Inhibitors of Phosphoglycerate Mutase (AID 504548). Note: series mostly up to about 58 µM; % is set by controls: 0 for no effect and ±100 for the full control effect. The note with it: Potency: inhibition qHTS. Put shortly:
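Luminescent end-point read-out via Kinase-GloPlus after a 10-minute development. Reaction: 1.25nM Leishmania major PGAM with substrate and compound, 45 minutes at room temperature in TEA buffer (pH 7.6) with MgCl2 and Tween-20.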

Test [14] concerns the target Ubiquitin carboxyl-terminal hydrolase 1 (Homo sapiens) (UniProt O94782). Kind of test: Inhibitors of USP1/UAF1: Pilot qHTS (AID 504865).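 Note: rhodamine fluorescence freed from ubiquitin-rhodamine substrate followed over time; top concentration of the series differs between compounds; % is set by controls: 0 for no effect and ±100 for the full control effect; nearly all actives have a fitted effect of over 35% in size.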 Put shortly: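 USP1/UAF1 complex at 1 nM preincubated 15 min at room temperature with compound, then Ub-Rho substrate added at 150 nM final. Fluorescence (480/540 nm) read kinetically in 50 mM HEPES pH 7.8, 0.5 mM EDTA, 1 mM TCEP, 0.1 mg/ml BSA, 0.01% Tween-20.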

Test [15] can be described thus: qHTS for Inhibitors of ATXN expression: Validation of Cytotoxic Assay (AID 588349). Note: % is set by controls: 0 for no effect and ±100 for the full control effect. Put shortly: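 Cytotoxicity counter-screen: ATP-based luminescent viability (CellTiter Glo) after 72 hr exposure of HEK293 cells to a compound titration at 37 degrees C.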
Test [16] can be described thus: qHTS for Inhibitors of ATXN expression: Validation (AID 588378). Note: nearly all actives have a fitted effect of over 75% in size. Note: potency is the fitted concentration of half-maximal effect. Put shortly: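 HEK293 cells carrying ATXN2-firefly luciferase reporter, treated with compound 24 h at 37 °C. Viability read first by CellTiter-Fluor (405/525 nm), then reporter expression by Bright-Glo luminescence; controls were a known ATXN2 expression inhibitor and a luciferase inhibitor.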
Test [17] concerns the target Phosphoglycerate kinase, glycosomal (Trypanosoma brucei brucei) (UniProt P07378). The test is described as follows: qHTS Validation Assay to Find Inhibitors of Phosphoglycerate Kinase (AID 504547).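 Note: control wells lack PGK and mark full inhibition.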 In short, it runs like this: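 Luminescence end-point (Kinase-Glo Plus, 10 min) after a 60 min room-temperature coupled reaction. GAPDH at 100nM final supplies 1,3-BPG to PGK. Buffer: 100mM TEA pH 7.6, 5mM MgCl2, 0.01% Tween-20. Wells lacking PGK served as controls.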

The target of test [18] is Thyrotropin-releasing hormone receptor (Homo sapiens) (UniProt P34981). Kind of test: qHTS for Small Molecule Agonists and Allosteric Enhancers of Human TRH Receptor: Validation Screen for Agonists (AID 493127;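 active = calcium activation more than 3 SD above the typical response in the agonist read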;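 note: intracellular calcium rise by fluo-8 fluorescence before TRH EC20 addition; 0% is about no effect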). The note with it: TRH receptor agonist cell assay; at 2 µM; stronger effect = higher value. Put shortly: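 Compound-evoked intracellular calcium release in fluo-8-loaded TRHR cells, read kinetically on FDSS (Ex 480/Em 530, 1 s/cycle) after 23 nL pintool transfer. Agonist phase preceded 10 nM TRH EC20 addition.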

Molecules are shown by their SMILES. Results filed as inconclusive are left out. Active and inactive are the calls of the source. Unless noted, calls come from the whole dose curve; as a rule, active = well fitted curve in the direction sought with a large enough effect; inconclusive = small, poorly fitted or top-dose-only effect, or another doubt; inactive = no such curve, though single readings can be large; an effect the other way counts as inactive or inconclusive.

This note sets out measurements from PubChem BioAssay (NCATS).

Chain of Phosphoglycerate kinase, glycosomal (Trypanosoma brucei brucei) (P07378 whole entry, looked up): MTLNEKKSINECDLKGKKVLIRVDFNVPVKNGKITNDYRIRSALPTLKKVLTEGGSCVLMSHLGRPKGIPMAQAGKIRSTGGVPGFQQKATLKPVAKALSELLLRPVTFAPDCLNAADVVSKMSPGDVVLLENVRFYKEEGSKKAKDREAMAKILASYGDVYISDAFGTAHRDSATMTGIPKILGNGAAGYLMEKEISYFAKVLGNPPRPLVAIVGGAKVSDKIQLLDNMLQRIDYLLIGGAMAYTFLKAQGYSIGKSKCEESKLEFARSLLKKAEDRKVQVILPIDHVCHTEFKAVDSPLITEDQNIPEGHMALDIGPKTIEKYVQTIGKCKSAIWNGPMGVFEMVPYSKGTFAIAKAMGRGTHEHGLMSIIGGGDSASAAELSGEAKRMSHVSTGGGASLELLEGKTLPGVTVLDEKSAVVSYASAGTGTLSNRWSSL
Chain of Peptidyl-prolyl cis-trans isomerase NIMA-interacting 1 (Homo sapiens) (Q13526 whole entry, looked up): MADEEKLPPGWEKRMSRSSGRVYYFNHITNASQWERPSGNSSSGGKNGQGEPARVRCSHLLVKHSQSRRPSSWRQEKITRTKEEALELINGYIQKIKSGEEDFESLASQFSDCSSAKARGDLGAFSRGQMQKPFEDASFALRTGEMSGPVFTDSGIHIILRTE
Chain of Ubiquitin carboxyl-terminal hydrolase 1 (Homo sapiens) (O94782 whole entry, looked up): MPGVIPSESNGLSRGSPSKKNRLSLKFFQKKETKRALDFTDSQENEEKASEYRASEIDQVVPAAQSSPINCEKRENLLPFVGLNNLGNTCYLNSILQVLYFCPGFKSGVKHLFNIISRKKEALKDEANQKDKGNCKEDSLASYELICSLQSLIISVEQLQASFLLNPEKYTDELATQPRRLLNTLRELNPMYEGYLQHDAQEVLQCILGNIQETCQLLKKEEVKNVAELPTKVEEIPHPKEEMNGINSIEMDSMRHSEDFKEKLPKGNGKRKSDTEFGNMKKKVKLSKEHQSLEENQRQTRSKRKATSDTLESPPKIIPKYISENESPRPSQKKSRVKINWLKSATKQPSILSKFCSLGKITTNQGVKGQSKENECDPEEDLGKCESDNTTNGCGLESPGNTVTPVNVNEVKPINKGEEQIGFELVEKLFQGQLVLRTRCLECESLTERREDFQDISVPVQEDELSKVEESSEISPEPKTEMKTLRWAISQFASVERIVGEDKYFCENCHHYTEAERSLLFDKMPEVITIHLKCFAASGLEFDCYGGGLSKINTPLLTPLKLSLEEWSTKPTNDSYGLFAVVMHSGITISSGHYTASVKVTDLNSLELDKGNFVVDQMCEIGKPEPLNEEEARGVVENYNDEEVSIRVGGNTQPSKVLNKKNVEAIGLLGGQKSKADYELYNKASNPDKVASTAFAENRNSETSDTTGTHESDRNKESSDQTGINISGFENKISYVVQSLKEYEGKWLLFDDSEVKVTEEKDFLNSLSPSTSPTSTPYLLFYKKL
Chain of Thyrotropin-releasing hormone receptor (Homo sapiens) (P34981 whole entry, looked up): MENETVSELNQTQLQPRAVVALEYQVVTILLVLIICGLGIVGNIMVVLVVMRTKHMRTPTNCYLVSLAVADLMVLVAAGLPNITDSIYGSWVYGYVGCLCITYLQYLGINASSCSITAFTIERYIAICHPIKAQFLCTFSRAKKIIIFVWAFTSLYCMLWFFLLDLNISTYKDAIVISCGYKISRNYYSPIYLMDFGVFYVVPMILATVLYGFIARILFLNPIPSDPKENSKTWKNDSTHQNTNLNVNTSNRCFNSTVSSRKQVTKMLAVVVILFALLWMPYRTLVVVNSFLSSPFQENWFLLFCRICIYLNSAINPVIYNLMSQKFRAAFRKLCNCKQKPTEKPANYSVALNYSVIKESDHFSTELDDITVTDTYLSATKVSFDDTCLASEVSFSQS
Chain of Transient receptor potential cation channel subfamily V member 1 (Homo sapiens) (Q8NER1 whole entry, looked up): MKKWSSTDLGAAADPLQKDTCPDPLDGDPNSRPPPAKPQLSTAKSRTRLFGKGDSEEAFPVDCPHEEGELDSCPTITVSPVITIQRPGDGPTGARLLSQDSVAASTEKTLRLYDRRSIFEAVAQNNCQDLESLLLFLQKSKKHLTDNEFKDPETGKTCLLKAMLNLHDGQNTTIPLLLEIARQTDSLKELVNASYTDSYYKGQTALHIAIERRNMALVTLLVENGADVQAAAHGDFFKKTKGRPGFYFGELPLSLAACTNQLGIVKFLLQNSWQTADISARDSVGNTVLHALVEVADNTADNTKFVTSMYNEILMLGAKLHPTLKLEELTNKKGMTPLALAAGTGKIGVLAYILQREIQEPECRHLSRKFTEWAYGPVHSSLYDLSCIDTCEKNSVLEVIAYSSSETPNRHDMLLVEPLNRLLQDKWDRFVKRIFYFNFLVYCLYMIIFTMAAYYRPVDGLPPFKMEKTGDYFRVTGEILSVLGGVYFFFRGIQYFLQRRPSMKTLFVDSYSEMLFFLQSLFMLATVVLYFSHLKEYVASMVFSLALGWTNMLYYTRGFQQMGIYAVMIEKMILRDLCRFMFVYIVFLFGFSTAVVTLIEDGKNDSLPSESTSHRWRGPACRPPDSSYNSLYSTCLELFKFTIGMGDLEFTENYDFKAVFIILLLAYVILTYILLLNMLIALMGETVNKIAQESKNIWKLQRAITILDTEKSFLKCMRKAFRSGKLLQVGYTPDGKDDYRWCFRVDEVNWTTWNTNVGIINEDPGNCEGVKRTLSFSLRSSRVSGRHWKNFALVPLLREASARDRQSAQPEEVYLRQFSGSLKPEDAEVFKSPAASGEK
Chain of ATPase family AAA domain-containing protein 5 (Homo sapiens) (Q96QE3 whole entry, looked up, the tested form may be a part): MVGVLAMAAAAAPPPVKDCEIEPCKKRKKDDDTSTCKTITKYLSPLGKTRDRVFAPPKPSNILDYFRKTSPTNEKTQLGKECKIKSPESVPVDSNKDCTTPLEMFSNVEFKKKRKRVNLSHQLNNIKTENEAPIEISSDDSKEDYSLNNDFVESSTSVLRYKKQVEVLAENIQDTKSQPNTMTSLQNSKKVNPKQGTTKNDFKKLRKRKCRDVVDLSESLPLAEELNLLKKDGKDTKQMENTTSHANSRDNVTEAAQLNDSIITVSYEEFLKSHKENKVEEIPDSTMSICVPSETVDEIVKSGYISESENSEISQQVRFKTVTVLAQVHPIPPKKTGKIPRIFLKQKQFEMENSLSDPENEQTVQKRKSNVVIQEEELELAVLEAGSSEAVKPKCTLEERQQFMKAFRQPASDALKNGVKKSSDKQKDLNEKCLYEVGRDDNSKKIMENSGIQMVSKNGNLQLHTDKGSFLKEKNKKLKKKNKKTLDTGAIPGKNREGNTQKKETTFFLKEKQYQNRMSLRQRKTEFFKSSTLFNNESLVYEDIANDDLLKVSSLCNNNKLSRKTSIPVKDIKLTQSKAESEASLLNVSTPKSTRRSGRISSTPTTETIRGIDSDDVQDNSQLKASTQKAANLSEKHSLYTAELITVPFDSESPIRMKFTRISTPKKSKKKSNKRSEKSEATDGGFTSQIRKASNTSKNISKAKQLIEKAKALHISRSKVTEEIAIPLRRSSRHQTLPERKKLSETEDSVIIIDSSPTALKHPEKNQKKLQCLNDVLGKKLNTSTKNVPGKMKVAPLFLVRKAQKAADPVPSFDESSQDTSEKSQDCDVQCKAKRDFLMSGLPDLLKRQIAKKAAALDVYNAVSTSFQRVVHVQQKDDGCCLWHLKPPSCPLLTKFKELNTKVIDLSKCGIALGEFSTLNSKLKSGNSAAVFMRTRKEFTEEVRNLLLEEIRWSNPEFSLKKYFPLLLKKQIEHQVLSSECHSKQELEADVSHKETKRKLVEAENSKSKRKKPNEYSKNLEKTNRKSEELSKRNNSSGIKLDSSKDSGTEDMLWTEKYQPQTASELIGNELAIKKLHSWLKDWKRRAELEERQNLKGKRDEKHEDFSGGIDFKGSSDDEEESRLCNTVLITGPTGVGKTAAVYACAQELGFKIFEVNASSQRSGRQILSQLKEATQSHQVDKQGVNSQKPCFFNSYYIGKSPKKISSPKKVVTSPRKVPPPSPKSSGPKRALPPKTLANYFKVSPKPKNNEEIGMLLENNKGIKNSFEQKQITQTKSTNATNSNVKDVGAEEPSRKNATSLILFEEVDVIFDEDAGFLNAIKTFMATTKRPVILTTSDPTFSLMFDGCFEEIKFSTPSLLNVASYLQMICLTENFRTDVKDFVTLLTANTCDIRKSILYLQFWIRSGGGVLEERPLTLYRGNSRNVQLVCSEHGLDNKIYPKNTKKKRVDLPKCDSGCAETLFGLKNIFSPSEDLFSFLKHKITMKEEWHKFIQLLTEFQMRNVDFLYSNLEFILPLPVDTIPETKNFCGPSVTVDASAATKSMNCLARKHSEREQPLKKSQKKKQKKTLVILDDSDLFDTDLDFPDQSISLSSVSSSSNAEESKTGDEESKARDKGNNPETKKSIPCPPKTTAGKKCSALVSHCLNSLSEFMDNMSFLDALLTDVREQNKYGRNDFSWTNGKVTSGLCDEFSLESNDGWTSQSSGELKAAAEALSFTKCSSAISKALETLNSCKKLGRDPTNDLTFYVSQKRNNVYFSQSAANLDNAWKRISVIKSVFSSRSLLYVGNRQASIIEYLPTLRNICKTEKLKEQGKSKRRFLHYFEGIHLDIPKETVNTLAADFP
Chain of D(1A) dopamine receptor (Homo sapiens) (P21728 whole entry, looked up): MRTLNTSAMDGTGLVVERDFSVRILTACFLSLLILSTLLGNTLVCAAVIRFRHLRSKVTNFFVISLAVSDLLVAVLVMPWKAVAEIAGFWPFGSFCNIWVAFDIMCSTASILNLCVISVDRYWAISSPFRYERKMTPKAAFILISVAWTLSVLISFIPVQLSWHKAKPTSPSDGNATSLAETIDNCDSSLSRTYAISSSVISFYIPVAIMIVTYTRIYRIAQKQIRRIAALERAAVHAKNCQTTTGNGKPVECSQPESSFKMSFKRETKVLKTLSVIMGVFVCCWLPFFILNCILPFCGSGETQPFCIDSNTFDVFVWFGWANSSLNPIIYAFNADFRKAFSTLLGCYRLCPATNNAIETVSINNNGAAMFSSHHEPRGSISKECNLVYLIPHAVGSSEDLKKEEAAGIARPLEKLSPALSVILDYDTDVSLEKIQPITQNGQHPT

On to `N[C@H]1CONC1=O`, for which the result in test [1], in test [2] and in test [9] was inactive. Besides, the Potency entry in [3], in test [4], in test [5], in [6], in test [7] and in [8] was “inactive” each time. Also, the Potency result in [10], in test [11], in test [12], in [13], in test [14] and in [15] was “inactive” throughout. The Potency entry in test [16] was “inactive”. In addition, the viability change in test [8] was 1.32%.

Regarding `NCCC1CCCC(CCN)N1` (configuration not stated), the outcome in test [1], in [2] and in [9] was inactive. The Potency result in test [3], in test [4], in test [5], in [6], in test [7] and in [10] was “inactive” in each case. The Potency entry in test [11], in [12], in [17], in test [13], in test [14] and in test [15] was “inactive” in each case.

For the compound `O=C(O)c1ccccc1Nc1ccccc1`, the outcome in test [1] and in test [2] was inactive. For the same compound, the Potency result in test [3], in test [4], in test [5], in test [6], in [7] and in test [8] was “inactive” each time. In addition, the Potency result in test [10], in test [11], in test [12], in test [17], in [13] and in [14] was “inactive” throughout. In addition, the Potency entry in test [15] and in test [16] was “inactive” each time. Further, the viability change in test [8] was 10.9%.

As to `N[C@@H](Cc1ccc(F)cc1)C(=O)O`, the result in test [1], in test [2] and in test [9] was inactive. Besides, the Potency result in test [3], in test [4], in [5], in [6], in test [8] and in test [10] was “inactive” in each case. In addition, the Potency entry in [11], in [12], in [17], in [13], in [14] and in test [15] was “inactive” each time. The Potency result in [16] was “inactive”. Besides, the activation in test [18] was 0.125% (inactive). The viability change in test [8] is -9.16%.

In the case of `CNc1cc(NS(=O)(=O)c2ccc(N)cc2)nc(NC)n1`, the outcome in test [1], in [2] and in [9] was inactive. The Potency entry in [3], in test [4], in test [5], in test [6], in [8] and in test [10] was “inactive” each time. Also, the Potency result in test [11], in test [12], in test [17], in [13], in test [14] and in test [16] was “inactive” throughout. Also, the activation in test [18] is 0.25% (inactive). Besides, the viability change in test [8] is 6.74%.

`CC1CNCCN1S(=O)(=O)c1cccc2cnccc12` (configuration not stated): the outcome in test [1], in [2] and in test [9] was inactive. Further, the Potency result in [3], in [4], in test [5], in [6], in [10] and in [11] was “inactive” throughout. For the same compound, the Potency entry in test [12], in test [13] and in test [14] was “inactive” throughout. Moreover, in [18], the activation is 1.25% (inactive). Besides, in test [16], the Potency is 22.4 µM (active).

As to `COc1ccc(CCN(C)CCc2ccc(OC)c(OC)c2)cc1OC`, the result in test [1], in [2] and in test [9] was inactive. The Potency entry in [3], in [4], in test [5], in test [7], in [10] and in [11] was “inactive” in each case. In addition, the Potency entry in test [12], in [13], in [14] and in test [15] was “inactive” each time. For the same compound, the activation in test [18] was -4.19% (inactive).
